Two sequences from article PMC7862700, “An all-to-all approach to the identification of sequence-specific readers for epigenetic DNA modifications on cytosine” can be followed below.

Common to all, as to assay: DAPPL (digital affinity profiling via proximity ligation, sequencing); 10 mM Tris-HCl pH 7.5, 50 mM NaCl, 1 mM DTT, 4% glycerol, room temperature, 30 min; GST-TFs on glutathione beads, 16-mer random dsDNA library, 0.1% formaldehyde crosslink after washing; high values mean tight binding
What all share (conditions): protein: recombinant; tags: N-terminal GST; dsDNA, one strand shown

In one assay the target is T1, FLI1 (Homo sapiens, UniProt Q01543 1-452).
T1 sequence: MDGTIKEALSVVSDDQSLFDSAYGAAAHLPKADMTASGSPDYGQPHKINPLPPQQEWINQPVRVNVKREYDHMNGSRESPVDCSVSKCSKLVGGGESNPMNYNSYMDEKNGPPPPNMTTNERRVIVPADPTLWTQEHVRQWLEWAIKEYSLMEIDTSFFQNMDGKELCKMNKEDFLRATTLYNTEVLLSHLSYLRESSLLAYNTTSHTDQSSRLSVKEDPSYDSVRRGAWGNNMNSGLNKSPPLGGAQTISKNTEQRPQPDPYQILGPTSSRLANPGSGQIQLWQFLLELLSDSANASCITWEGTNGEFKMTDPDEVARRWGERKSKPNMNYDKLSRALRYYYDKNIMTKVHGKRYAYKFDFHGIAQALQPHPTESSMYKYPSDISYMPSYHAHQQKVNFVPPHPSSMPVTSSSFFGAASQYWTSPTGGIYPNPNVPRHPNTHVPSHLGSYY
The method, boiled down:
(§1)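 Binding signal is given per hexamer as its read frequency for a factor divided by its frequency in the tag-only sample. GST-fused human transcription factors were expressed in yeast, captured on glutathione beads, barcoded with DNA and pooled with that sample, then incubated with 200 nmole of a 16-mer random double-stranded DNA library in Tris/NaCl/DTT/glycerol buffer for 30 min at room temperature. The pools were then washed, crosslinked, proximity-ligated, amplified by PCR and sequenced on an Illumina NextSeq500.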

The next assay addresses T2, ELK1 (Homo sapiens, UniProt P19419 1-428).
T2 sequence: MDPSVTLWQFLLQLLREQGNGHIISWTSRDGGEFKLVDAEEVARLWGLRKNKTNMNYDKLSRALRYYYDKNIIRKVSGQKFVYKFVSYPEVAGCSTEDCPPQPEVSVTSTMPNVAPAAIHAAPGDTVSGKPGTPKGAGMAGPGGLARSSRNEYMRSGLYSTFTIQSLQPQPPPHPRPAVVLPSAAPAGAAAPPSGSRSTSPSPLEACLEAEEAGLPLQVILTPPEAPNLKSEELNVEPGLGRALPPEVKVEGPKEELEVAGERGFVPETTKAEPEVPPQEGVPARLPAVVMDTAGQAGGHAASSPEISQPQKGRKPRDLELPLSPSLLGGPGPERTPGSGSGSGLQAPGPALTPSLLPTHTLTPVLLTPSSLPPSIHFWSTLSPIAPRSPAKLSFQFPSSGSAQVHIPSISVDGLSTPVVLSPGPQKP
The method, boiled down:
as §1

For a further assay, the target named is T3, GABPA (Homo sapiens, UniProt Q06546 1-454).
T3 sequence: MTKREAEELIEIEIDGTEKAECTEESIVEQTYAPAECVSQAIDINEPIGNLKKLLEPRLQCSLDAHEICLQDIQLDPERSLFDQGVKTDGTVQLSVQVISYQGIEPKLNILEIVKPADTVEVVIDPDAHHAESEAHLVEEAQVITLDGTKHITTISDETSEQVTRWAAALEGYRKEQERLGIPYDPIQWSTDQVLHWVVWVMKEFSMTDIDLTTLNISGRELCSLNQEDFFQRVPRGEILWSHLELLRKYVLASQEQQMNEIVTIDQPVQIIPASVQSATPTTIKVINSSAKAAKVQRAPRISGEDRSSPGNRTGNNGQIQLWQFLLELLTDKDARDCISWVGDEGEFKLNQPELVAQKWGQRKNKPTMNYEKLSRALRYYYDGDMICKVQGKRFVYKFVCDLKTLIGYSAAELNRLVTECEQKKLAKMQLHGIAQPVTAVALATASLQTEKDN
The method, boiled down: as §1

For another assay, the target named is T4, ERG (Homo sapiens, UniProt P11308 1-479).
T4 sequence: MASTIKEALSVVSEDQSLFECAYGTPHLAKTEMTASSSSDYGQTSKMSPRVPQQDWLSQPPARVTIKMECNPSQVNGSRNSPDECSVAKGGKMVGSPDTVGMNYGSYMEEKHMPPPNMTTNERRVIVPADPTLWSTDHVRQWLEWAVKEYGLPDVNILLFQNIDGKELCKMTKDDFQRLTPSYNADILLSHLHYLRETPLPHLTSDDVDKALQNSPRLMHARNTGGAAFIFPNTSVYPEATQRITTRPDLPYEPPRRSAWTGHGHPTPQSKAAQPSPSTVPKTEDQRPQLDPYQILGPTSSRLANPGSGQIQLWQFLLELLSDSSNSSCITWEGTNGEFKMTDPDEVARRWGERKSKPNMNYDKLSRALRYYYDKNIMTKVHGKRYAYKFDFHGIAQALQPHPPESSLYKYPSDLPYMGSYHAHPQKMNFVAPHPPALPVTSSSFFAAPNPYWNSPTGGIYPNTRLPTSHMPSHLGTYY
The method, boiled down:
as §1

The target of another assay is ELF1 (Homo sapiens, UniProt P32519 1-619). The procedure, abridged:
as §1

A further assay addresses T5, EHF (Homo sapiens, UniProt Q9NZC4 1-300).
T5 sequence: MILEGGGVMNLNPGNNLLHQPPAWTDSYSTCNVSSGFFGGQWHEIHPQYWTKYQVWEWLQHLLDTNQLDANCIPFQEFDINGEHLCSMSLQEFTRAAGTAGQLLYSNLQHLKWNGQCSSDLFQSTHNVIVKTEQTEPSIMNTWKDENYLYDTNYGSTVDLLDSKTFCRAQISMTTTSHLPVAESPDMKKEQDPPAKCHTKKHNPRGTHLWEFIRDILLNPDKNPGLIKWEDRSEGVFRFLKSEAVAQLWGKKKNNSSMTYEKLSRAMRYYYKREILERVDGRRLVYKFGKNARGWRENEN
The method, boiled down: as §1

The target in the next assay is SPI1 (Homo sapiens, UniProt P17947 1-270). The method, boiled down: as §1
In a further assay the target is SPIB (Homo sapiens, UniProt Q01892 1-262). The procedure, abridged: as §1
In another assay the target is T6, ELK3 (Homo sapiens, UniProt P41970 1-407).
T6 sequence: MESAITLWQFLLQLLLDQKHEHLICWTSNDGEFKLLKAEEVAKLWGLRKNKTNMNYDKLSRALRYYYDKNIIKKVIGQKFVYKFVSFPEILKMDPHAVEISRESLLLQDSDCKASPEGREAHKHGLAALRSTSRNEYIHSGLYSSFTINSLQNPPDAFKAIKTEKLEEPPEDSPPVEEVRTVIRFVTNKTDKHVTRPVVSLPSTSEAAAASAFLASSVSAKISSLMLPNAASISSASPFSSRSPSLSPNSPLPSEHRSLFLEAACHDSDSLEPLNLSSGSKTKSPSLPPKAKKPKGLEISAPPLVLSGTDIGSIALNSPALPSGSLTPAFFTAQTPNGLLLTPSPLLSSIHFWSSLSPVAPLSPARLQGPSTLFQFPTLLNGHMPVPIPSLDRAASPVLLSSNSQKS
The procedure, abridged:
as §1

A further assay deals with T7, FEV (Homo sapiens, UniProt Q99581 1-238).
T7 sequence: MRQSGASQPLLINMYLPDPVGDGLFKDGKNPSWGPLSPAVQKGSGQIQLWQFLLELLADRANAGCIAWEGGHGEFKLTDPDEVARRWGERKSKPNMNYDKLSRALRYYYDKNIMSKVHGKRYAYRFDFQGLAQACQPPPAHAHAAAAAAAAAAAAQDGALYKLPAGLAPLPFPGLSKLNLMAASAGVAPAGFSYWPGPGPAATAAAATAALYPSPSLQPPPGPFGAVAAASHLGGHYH
The method, boiled down: as §1

For another assay, the target named is ETV5 (Homo sapiens, UniProt P41161 1-510). The procedure, abridged:
as §1

For another assay, the target named is T8, SPIC (Homo sapiens, UniProt Q8N5J4 1-248).
T8 sequence: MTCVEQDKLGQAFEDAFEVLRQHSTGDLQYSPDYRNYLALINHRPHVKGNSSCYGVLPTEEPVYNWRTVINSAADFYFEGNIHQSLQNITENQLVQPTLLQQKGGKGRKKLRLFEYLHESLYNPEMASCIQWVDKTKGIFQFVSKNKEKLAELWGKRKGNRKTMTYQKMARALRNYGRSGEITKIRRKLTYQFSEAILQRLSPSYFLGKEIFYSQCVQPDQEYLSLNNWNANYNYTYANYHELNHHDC
The method, boiled down: as §1

A further assay concerns the target ELF4 (Homo sapiens, UniProt Q99607 1-663). The procedure, abridged:
as §1

The next assay has as its target T9, ELK4 (Homo sapiens, UniProt P28324-2 1-405).
T9 sequence: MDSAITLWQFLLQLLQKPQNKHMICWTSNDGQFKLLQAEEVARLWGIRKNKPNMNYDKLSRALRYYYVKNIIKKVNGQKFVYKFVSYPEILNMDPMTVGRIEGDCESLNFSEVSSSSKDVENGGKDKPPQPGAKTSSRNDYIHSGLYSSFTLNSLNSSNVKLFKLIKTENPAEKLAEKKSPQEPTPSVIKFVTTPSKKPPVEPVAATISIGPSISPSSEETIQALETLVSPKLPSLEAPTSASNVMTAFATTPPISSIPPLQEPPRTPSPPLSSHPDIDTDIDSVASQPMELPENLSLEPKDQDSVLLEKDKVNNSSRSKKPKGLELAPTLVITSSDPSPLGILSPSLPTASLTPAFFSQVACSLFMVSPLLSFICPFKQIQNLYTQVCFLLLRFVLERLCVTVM
The method, boiled down:
as §1

For another assay, the target named is T10, ELF3 (Homo sapiens, UniProt P78545 1-371).
T10 sequence: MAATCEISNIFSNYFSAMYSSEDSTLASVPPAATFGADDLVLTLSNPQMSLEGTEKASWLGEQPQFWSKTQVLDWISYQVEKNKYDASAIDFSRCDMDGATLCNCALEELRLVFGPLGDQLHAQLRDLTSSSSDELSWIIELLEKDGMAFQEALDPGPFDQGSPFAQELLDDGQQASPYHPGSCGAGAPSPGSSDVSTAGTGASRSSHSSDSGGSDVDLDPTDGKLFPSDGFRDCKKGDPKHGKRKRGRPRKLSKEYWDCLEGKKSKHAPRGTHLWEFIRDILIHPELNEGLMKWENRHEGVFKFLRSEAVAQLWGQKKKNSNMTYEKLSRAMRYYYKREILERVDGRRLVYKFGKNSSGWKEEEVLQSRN
The method, boiled down: as §1

The next assay has as its target ETV1 (Homo sapiens, UniProt P50549 1-477). The method, boiled down: as §1
The target of the next assay is T11, ETV2 (Homo sapiens, UniProt O00321 1-342).
T11 sequence: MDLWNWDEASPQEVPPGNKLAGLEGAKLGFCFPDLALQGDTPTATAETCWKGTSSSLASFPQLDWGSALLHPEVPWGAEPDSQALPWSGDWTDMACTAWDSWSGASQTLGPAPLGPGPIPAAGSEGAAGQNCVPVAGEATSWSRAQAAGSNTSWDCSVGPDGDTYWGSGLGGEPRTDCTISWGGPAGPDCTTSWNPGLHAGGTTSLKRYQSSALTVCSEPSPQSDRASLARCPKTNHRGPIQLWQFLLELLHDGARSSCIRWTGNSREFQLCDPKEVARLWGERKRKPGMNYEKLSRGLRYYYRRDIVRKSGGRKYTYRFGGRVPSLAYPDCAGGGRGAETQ
The method, boiled down: as §1

ETV5, sequence (P41161 whole entry): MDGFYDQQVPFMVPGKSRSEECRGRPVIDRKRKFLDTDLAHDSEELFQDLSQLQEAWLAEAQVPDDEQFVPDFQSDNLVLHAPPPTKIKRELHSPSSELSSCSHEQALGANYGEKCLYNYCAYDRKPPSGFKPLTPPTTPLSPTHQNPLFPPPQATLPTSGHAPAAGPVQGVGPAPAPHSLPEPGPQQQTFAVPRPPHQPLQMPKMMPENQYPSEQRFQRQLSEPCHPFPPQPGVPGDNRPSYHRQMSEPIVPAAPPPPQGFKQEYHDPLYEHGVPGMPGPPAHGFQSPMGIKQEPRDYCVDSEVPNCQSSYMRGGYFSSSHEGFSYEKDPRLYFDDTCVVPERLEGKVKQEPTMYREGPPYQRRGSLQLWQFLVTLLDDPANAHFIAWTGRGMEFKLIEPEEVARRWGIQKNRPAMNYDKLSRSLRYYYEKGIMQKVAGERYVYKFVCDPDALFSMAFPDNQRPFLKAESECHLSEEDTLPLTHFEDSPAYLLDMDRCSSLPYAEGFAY
ETV1, sequence (P50549 whole entry): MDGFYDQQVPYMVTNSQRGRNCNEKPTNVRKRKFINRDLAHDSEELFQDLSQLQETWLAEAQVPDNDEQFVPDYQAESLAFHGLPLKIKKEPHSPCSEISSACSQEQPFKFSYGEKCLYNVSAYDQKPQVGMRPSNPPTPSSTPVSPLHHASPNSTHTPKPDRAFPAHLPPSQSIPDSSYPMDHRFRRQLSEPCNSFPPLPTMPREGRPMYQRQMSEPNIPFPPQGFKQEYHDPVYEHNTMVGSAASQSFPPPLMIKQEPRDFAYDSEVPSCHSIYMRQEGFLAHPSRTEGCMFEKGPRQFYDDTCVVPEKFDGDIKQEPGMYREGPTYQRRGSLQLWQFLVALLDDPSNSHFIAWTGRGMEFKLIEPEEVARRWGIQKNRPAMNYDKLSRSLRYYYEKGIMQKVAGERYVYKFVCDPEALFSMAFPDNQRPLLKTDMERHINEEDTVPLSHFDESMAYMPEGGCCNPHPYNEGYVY
ELF4, sequence (Q99607 whole entry): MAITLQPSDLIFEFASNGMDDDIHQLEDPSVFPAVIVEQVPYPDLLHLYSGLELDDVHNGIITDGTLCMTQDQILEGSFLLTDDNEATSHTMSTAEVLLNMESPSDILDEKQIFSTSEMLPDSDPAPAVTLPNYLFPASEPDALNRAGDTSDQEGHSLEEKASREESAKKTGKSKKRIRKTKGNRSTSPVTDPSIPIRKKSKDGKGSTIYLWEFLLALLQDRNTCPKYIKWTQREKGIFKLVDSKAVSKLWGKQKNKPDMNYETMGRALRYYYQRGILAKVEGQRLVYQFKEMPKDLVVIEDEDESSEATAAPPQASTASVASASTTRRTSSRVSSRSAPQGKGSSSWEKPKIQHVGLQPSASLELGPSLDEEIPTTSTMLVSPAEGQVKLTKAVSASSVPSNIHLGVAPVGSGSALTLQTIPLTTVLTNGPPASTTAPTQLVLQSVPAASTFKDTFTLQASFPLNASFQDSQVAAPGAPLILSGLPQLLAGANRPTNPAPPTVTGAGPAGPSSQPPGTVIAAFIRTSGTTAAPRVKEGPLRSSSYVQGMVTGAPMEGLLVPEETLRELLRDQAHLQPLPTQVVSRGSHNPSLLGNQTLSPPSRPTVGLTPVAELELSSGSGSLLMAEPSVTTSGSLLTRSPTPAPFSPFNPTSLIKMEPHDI
SPIB, sequence (Q01892 whole entry): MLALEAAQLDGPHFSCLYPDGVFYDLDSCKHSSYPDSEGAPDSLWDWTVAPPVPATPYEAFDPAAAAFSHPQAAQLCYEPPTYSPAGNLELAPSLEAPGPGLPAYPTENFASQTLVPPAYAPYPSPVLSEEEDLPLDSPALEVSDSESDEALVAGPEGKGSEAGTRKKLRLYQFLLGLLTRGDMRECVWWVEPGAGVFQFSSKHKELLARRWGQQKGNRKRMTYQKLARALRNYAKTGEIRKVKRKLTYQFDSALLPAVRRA
ELF1, sequence (P32519 whole entry): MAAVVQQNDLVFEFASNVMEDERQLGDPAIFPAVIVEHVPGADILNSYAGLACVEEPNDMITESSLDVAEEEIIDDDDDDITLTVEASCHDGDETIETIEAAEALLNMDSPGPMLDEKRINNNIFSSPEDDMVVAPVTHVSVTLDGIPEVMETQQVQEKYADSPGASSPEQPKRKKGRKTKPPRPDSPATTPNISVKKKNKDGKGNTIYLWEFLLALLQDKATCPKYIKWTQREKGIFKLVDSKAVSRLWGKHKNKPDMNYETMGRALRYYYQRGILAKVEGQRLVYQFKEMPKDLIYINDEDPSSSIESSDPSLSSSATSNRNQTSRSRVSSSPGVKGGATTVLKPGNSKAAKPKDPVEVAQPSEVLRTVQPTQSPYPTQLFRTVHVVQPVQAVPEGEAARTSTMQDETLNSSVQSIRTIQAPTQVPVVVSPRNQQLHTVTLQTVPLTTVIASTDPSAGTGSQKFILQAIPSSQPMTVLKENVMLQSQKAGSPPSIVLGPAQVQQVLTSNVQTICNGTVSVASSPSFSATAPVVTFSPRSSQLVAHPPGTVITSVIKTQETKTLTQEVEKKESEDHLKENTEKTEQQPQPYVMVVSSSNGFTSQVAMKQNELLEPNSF

Regarding GCCAAT, the binding signal in the assay with FLI1 is 1.1 fold enrichment (6-mer frequency, TF over GST control); with ELK1, 1.02 fold enrichment (6-mer frequency, TF over GST control); with GABPA, 1.05 fold enrichment (6-mer frequency, TF over GST control); with ERG, 1 fold enrichment (6-mer frequency, TF over GST control); in the assay with ELF1, 1.04 fold enrichment (6-mer frequency, TF over GST control); with EHF it was 1.03 fold enrichment (6-mer frequency, TF over GST control). Besides, the binding signal with SPI1 was 1.01 fold enrichment (6-mer frequency, TF over GST control); with SPIB, 1.07 fold enrichment (6-mer frequency, TF over GST control); with ELK3 it was 1.11 fold enrichment (6-mer frequency, TF over GST control); with FEV it was 1.03 fold enrichment (6-mer frequency, TF over GST control); in the assay with ETV5, 1.09 fold enrichment (6-mer frequency, TF over GST control); with SPIC it was 1.05 fold enrichment (6-mer frequency, TF over GST control). For the same sequence, the binding signal in the assay with ELF4 is 1.12 fold enrichment (6-mer frequency, TF over GST control); with ELK4, 1.01 fold enrichment (6-mer frequency, TF over GST control); in the assay with ELF3 it was 1.2 fold enrichment (6-mer frequency, TF over GST control); in the assay with ETV1, 1.13 fold enrichment (6-mer frequency, TF over GST control).

For the sequence GGTCCC, the binding signal is 1.13 fold enrichment (6-mer frequency, TF over GST control) in the assay with FLI1; 1.21 fold enrichment (6-mer frequency, TF over GST control) in the assay with ELK1; 1.16 fold enrichment (6-mer frequency, TF over GST control) with GABPA; 1.21 fold enrichment (6-mer frequency, TF over GST control) with ERG; 1.17 fold enrichment (6-mer frequency, TF over GST control) in the assay with ELF1; 1.19 fold enrichment (6-mer frequency, TF over GST control) with EHF. The binding signal in the assay with SPI1 was 1.1 fold enrichment (6-mer frequency, TF over GST control); with SPIB, 1.31 fold enrichment (6-mer frequency, TF over GST control); with ELK3 it was 1.16 fold enrichment (6-mer frequency, TF over GST control); with FEV it was 1.1 fold enrichment (6-mer frequency, TF over GST control); with ETV5 it was 1.13 fold enrichment (6-mer frequency, TF over GST control); with SPIC, 1.18 fold enrichment (6-mer frequency, TF over GST control). The binding signal in the assay with ELF4 was 1.16 fold enrichment (6-mer frequency, TF over GST control); in the assay with ELK4, 1.29 fold enrichment (6-mer frequency, TF over GST control); with ETV2, 1.16 fold enrichment (6-mer frequency, TF over GST control); with ETV1, 1.3 fold enrichment (6-mer frequency, TF over GST control).
